According to PubChem BioAssay AID1159580 (chemical genetic matrix, 2015):
Where “and” joins values, the source holds several entries; their conditions need not be identical. Equal values may be shown once. The whole screen tested about 5,500 compounds, of which about 2,000 (36%) were called active. Inconclusive results (about 18%) are left out. No stated cut-off is given here; in the data, active means normalized growth mostly below about 0.91 (no sharp cut-off); inconclusive means no clear call, values can overlap the other calls; inactive means mostly above about 0.92. The list shows a part of the results.

Assay: chemical genetic growth profiling, strain panel (AID 1159580);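 further: tested at 20 µM; growth read once vehicle control cultures reached saturation at 30 °C; 1 = growth at the plate median or of vehicle wells; lower values mean less growth of the strain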
Details: S. cerevisiae deletion strains, growth OD

Measured: normalized growth

CC(C)[N+](C)(CCOC(=O)C1c2ccccc2Oc2ccccc21)C(C)C
inactive: locus YAL013W, strain DEP1, hits give low values 1.01 | locus YAL021C, strain ccr4, hits give low values 1.01 | locus YAL026C, strain drs2, hits give low values 1.03 | locus YAL030W, strain snc1, hits give low values 1.02 | locus YAL040C, strain CLN3, hits give low values 1.01 | locus YBL061C, strain skt5, hits give low values 0.989 | locus YBR009C, strain hhf1, hits give low values 0.997 | locus YBR021W, strain FUR4, hits give low values 1.02 | locus YBR023C, strain chs3, hits give low values 1.02 | locus YBR171W, strain sec66, hits give low values 1.01 | locus YBR229C, strain ROT2, hits give low values 0.997 | locus YBR231C, strain swc5, hits give low values 1.01 | locus YBR279W, strain paf1, hits give low values 0.99 | locus YCL011C, strain gbp2, hits give low values 1.01 | locus YCL016C, strain dcc1, hits give low values 1.01 | locus YCL029C, strain bik1, hits give low values 1.01 | locus YCL061C, strain MRC1 (second series), hits give low values 1.01 | locus YCL069W, strain vba3, hits give low values 0.993 | locus YCR088W, strain abp1, hits give low values 1.01 | locus YDL005C, strain med2, hits give low values 1.02 | locus YDL035C, strain GPR1, hits give low values 1.01 | locus YDL040C, strain nat1, hits give low values 0.996 | locus YDL074C, strain BRE1, hits give low values 1.02 | locus YDL101C, strain DUN1, hits give low values 1 | locus YDL134C, strain PPH21, hits give low values 1 | locus YDL185W, strain tfp1, hits give low values 1 | locus YDL192W, strain arf1, hits give low values 1.01 | locus YDR001C, strain nth1, hits give low values 0.996 | locus YDR069C, strain doa4, hits give low values 1 | locus YDR101C, strain arx1, hits give low values 0.997 | locus YDR137W, strain rgp1, hits give low values 1.01 | locus YDR150W, strain NUM1, hits give low values 1.01 and 1 | locus YDR159W, strain sac3, hits give low values 0.987 | locus YDR162C, strain NBP2, hits give low values 1.02 | locus YDR195W, strain ref2 0.976 | locus YDR297W, strain sur2, hits give low values 0.999 | locus YDR318W, strain mcm21, hits give low values 1.01 | locus YDR334W, strain swr1, hits give low values 1 | locus YDR335W, strain msn5, hits give low values 1.01 | locus YDR363W, strain ESC2, hits give low values 1.05 | locus YDR388W, hits give low values 1.01 | locus YDR392W, strain spt3, hits give low values 0.98 | locus YDR502C, strain sam2, hits give low values 1 | locus YEL003W, strain gim4, hits give low values 1 | locus YEL037C, strain rad23, hits give low values 0.995 | locus YEL061C, strain CIN8 (second series), hits give low values 0.995 | locus YEL061C, strain CIN8, hits give low values 1.01 | locus YER002W, strain NOP16, hits give low values 1.02 | locus YER015W, strain faa2, hits give low values 1.01 | locus YER016W, strain bim1, hits give low values 1.01 | locus YER110C, hits give low values 1 | locus YER111C, strain swi4, hits give low values 0.993 | locus YER155C, strain BEM2 (second series), hits give low values 0.955 | locus YER155C, strain BEM2, hits give low values 1.01 | locus YER167W, strain BCK2, hits give low values 1.01 | locus YFR010W, strain ubp6, hits give low values 0.994 | locus YGL078C, strain dbp3, hits give low values 1.01 | locus YGL086W, strain mad1, hits give low values 0.998 | locus YGL167C, strain pmr1, hits give low values 0.997 | locus YGL173C, strain kem1, hits give low values 1 | locus YGL227W, strain vid30, hits give low values 1.02 | locus YGL240W, strain doc1, hits give low values 0.983 | locus YGL248W, strain PDE1, hits give low values 0.997 | locus YGL253W, strain hxk2, hits give low values 1.02 | locus YGR078C, strain PAC10, hits give low values 1 and 1.01 | locus YGR135W, strain pre9, hits give low values 1.01 | locus YGR229C, strain SMI1, hits give low values 1.02 | locus YGR252W, strain gcn5, hits give low values 0.956 | locus YHR013C, strain ard1, hits give low values 1.04 | locus YHR027C, strain rpn1, hits give low values 1.01 | locus YHR030C, strain SLT2, hits give low values 1 and 1.05 | locus YHR079C, strain IRE1 (second series), hits give low values 1.01 | locus YHR079C, strain IRE1, hits give low values 1.05 | locus YHR094C, strain hxt1, hits give low values 1 | locus YHR129C, strain ARP1, hits give low values 1 | locus YHR142W, strain chs7, hits give low values 0.994 | locus YHR200W, strain rpn10, hits give low values 1.01 | locus YIL066C, strain RNR3, hits give low values 1.01 | locus YIL073C, strain SPO22, hits give low values 1.03 | locus YIL125W, strain kgd1, hits give low values 1.01 | locus YIR030C, strain dcg1, hits give low values 1.01 | locus YJL092W, strain hpr5, hits give low values 1 | locus YJL095W, strain BCK1 (second series), hits give low values 1.01 | locus YJL095W, strain BCK1, hits give low values 0.996 and 1.01 | locus YJL115W, strain asf1, hits give low values 1 | locus YJL129C, strain trk1, hits give low values 1.01 | locus YJL134W, strain LCB3, hits give low values 1.01 | locus YJL154C, strain vps35, hits give low values 1.01 | locus YJL164C, strain tpk1, hits give low values 0.995 | locus YJL166W, strain qcr8, hits give low values 0.98 | locus YJL168C, strain set2, hits give low values 1 | locus YJL187C, strain SWE1 (second series), hits give low values 1 | locus YJR043C, strain POL32, hits give low values 1 | locus YJR066W, strain TOR1, hits give low values 0.985
